Test: qHTS profiling of inhibitors of Plasmodium falciparum (DD2) proliferation (acoustic dispense)
Conditions: P. falciparum Dd2 in erythrocytes, SYBR Green DNA, 72 h; at 49.8 µM (top of the series) unless noted

SMILES | parasite growth, lower = inhibition
CCS(=O)(=O)Nc1ccc2[nH]c(O)c(C(=Nc3ccc(CN4CCCCC4)cc3)c3ccccc3)c2c1 | -0.594%
CCCCCCCCCCOc1cc2c(=O)c(C(=O)OCC)c[nH]c2cc1OCC | 1.27%
CCc1nc(N)nc(N)c1-c1ccc(Cl)cc1 | 79.6%
CCn1nnc2c(N3CCOCC3)nc(-c3ccc(NC(=O)Nc4ccc(C(=O)N5CCN(C)CC5)cc4)cc3)nc21 | 2.15%
Clc1ccc2c(N3CCN(CCCN4CCN(c5ccnc6cc(Cl)ccc56)CC4)CC3)ccnc2c1 | -0.434% [at 23.2 µM]
COc1cc([C@@H]2c3cc4c(cc3[C@@H](O[C@@H]3O[C@@H]5CO[C@@H](c6cccs6)O[C@@H]5[C@H](O)[C@@H]3O)[C@H]3COC(=O)[C@H]23)OCO4)cc(OC)c1O | -0.345%
CC(C)n1nc(-c2ccc3oc(N)nc3c2)c2c(N)ncnc21 | -0.0305%
Cn1c(=O)n(-c2ccc(C(C)(C)C#N)cc2)c2c3cc(-c4cnc5ccccc5c4)ccc3ncc21 | 1%
COc1ncc(-c2ccc3nccc(-c4ccnnc4)c3c2)cc1NS(=O)(=O)c1ccc(F)cc1F | -0.286%
CC(C)C[C@H](NC(=O)[C@H](CCc1ccccc1)NC(=O)CN1CCOCC1)C(=O)N[C@@H](Cc1ccccc1)C(=O)N[C@@H](CC(C)C)C(=O)[C@@]1(C)CO1 | 0.838%
CCC[C@H](Nc1nc(-c2ccc(NC(=O)NCC)c(OC)c2)ncc1C)c1cccnc1 | 1.45%
COc1ccc(-c2nc(N3CCOCC3)c3sc(CN(C)c4ncc(C(=O)NO)cn4)cc3n2)cn1 | 0.651%
NC(=NCCCCCCN=C(N)N=C(N)Nc1ccc(Cl)cc1)N=C(N)Nc1ccc(Cl)cc1 | 3.29%
